High-throughput results deposited in PubChem by several laboratories.
LGR2 inh – inhibitors of bursicon-induced LGR2 CRE-luciferase signal, primary screen, cell-based, HEK293, CRE-luciferase reporter, bursicon stimulation | bursicon-stimulated, 4 h | AID 720647, 2013 | 380,000 tested, 0.35% active | inhibition, % at 9.99 µM | Drosophila bursicon receptor LGR2 (rickets);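 active = drop in luminescence signal, shown as inhibition above about 50% in the replicate tests, limit read from the data, passing the limit was not always enough; inconclusive = probably only some replicates passing the limit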;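 note: agonist challenge used bursicon conditioned medium at about half maximal strength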
CF NFkB inh – inhibitors of PAF-induced NF-kB signaling, primary screen, cell-based, GFP fluorescence, uHTS | inhibition, % at 5 µM | KKLEB NF-kB-GFP reporter, GFP fluorescence overnight | AID 588850, 2011 | 360,000 tested, 0.86% active;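 active = at least 50% inhibition at 5 µM, scaled per plate between neutral and stimulator controls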;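 note: PAF is a Pseudomonas aeruginosa culture filtrate used as stimulus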
HSP90 inh – HSP90 inhibitors, primary screen, cell lysate, luminescence; Heat shock protein HSP 90 (rabbit reticulocyte lysate; luciferase refolding); Rabbit reticulocyte lysate, luciferase refolding luminescence, 3 h; inhibition, % at 5.6 µM; 290,000 tested, 0.91% active; AID 1789, 2009;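 active = inhibition above the screen-wide mean plus 3 SD, computed separately per campaign, cut at about 16% in these data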;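 note: inhibitors lower the luminescence because luciferase stays unfolded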
Peg3 promoter – Peg3 promoter-driven luciferase inhibitors, primary screen, cell-based, HeLa, luciferase luminescence; HeLa PEG-Prom luciferase reporter, overnight; inhibition, % at 20 µM; 360,000 tested, 1.7% active;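 active = inhibition of at least 50% at 20 µM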
KKLEB cytotox – cytotoxicity in KKLEB CF airway cells, primary screen, cytotoxicity control for CF NF-kB inhibitor project, cell-based, uHTS, fluorescence assay plates. KKLEB CF airway cells viability, ATPlite luminescence, overnight; active compounds read low; cells stimulated with P. aeruginosa culture filtrate. activity change (cytotoxicity), % at 5 µM. 360,000 tested, 0.36% active. AID 602141, 2011;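 active = corrected activity change at or below -50% at 5 µM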
Mdm2-MdmX inh – inhibitors of human Mdm2-MdmX association, primary screen, cell-based, luminescence, split luciferase, SaOS-2, uHTS; Protein Mdm4 (Homo sapiens) + E3 ubiquitin-protein ligase Mdm2 (Homo sapiens), …; SaOS-2 split-luciferase Mdm2/MdmX complementation; inhibition, % at 8 µM; 330,000 tested, 3% active; AID 485346, 2010;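 active = inhibition of at least 50% at 8 µM in the primary screen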
Target sequence (O15151 whole entry, looked up): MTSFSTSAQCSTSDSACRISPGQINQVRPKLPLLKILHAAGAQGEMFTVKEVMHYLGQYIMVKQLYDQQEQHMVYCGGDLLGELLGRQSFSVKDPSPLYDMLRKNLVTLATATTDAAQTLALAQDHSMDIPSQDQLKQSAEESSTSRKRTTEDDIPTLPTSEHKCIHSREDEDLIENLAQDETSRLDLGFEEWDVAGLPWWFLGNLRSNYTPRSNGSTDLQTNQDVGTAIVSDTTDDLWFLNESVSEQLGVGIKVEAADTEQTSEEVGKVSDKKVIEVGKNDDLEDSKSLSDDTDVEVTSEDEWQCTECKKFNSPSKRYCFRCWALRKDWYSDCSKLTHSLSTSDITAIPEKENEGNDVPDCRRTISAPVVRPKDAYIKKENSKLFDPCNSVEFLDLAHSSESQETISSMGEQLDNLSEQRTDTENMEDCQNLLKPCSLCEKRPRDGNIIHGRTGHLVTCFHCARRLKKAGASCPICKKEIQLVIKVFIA
Target sequence (Q00987 whole entry, looked up): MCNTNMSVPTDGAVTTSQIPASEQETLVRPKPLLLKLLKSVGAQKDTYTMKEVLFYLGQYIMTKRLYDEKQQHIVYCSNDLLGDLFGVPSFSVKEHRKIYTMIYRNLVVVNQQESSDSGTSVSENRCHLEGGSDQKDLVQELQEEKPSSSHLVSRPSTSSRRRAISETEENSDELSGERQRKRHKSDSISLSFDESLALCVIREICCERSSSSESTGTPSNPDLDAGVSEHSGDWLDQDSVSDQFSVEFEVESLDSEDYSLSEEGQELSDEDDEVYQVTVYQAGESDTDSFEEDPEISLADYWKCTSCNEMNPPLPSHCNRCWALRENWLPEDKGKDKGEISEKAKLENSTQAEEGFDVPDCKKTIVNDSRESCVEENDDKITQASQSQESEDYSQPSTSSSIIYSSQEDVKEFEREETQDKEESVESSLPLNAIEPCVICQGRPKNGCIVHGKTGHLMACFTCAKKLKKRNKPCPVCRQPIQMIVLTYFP
HSP90 inh confirm – HSP90 inhibitors, confirmation, cell lysate, luminescence. inhibition, % at 5.9 µM. shares compounds with HSP90 inh. 2,300 tested, 64% active. rabbit reticulocyte lysate, luciferase refolding luminescence, 3 h; in the data active = inhibition above about 18%
luciferase ctr – firefly luciferase inhibitors, HSP90 counter-screen, confirmation, artefact control for HSP90 inhibitor project, biochemical, luminescence, triplicate; purified native firefly luciferase; shares compounds with HSP90 inh; 2,300 tested, 48% active; inhibition, % at 5.9 µM; AID 1847, 2009;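 active = inhibition above the mean inhibition of all tested sample wells plus 3 SD, cut at about 10% in these data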
Large screens that a line does not name were inactive (follow-up assays come after a bar, where shown). Only some compounds are listed: those with a hit (about 3.6% of all), similar ones and a draw of the others.

O=C(CSc1ncn(-c2ccccc2)n1)N1CCN(c2ccccc2)CC1	HSP90 inh 35 (no result: LGR2 inh) | HSP90 inh confirm inactive | luciferase ctr inactive
Cc1cc(C(=O)O)ccc1N/C=C1\CCCC(C)C1=O (configuration not stated)	HSP90 inh 34 (no result: LGR2 inh) | HSP90 inh confirm 70 | luciferase ctr 32
Cc1cc2ccccc2n1CCNC(=O)c1ccccc1	HSP90 inh 40.5 | HSP90 inh confirm 51.4 | luciferase ctr inactive
C[C@@H]1CN([C@H](C)CO)C(=O)c2cc(C#Cc3ccncc3)cnc2O[C@H]1CN(C)C(=O)c1ccccc1F	none (no result: CF NFkB inh, HSP90 inh, Peg3 promoter, KKLEB cytotox, Mdm2-MdmX inh)
COCCn1cnc2c(c1=O)c1nc3ccccc3nc1n2/N=C/c1cccc(OC)c1	none
C[C@H]1CN([C@@H](C)CO)C(=O)c2cccc(NS(C)(=O)=O)c2O[C@@H]1CN(C)C	none (no result: CF NFkB inh, HSP90 inh, Peg3 promoter, KKLEB cytotox, Mdm2-MdmX inh)
CC(=NC1CCCC1)c1c(C)[nH]n(-c2nc3ccccc3s2)c1=O	HSP90 inh 19 (no result: LGR2 inh) | HSP90 inh confirm 19 | luciferase ctr inactive
Cc1ccc(S(=O)(=O)N[C@H]2CC[C@@H](CCNC(=O)c3ccc4c(c3)OCO4)O[C@@H]2CO)cc1	none (no result: CF NFkB inh, HSP90 inh, Peg3 promoter, KKLEB cytotox, Mdm2-MdmX inh)
C[C@@H]1CCCCO[C@@H](CN(C)C(=O)CCCN(C)C)[C@H](C)CN([C@@H](C)CO)C(=O)c2cc(NC(=O)CCC(F)(F)F)ccc2O1	none (no result: CF NFkB inh, HSP90 inh, Peg3 promoter, KKLEB cytotox, Mdm2-MdmX inh)
CSc1nsc(N/N=C/c2ccc3c(c2)OCO3)c1C#N	none
O=C(Nc1ccc(NC(=O)c2ccccc2F)cn1)c1ccco1	HSP90 inh 28 | HSP90 inh confirm 52 | luciferase ctr 36
COC(=O)Nc1nnc(-c2ccncc2)s1	none
O=C(O)c1cccc(-c2nnn(Cc3ccccc3Cl)n2)c1	HSP90 inh 59.3 (no result: LGR2 inh) | HSP90 inh confirm 76.7 | luciferase ctr 81.1
O=C(c1cccc(Cl)c1)N1CCC(=O)N(C(COCc2cccc(Cl)c2)Cc2ccccc2)CC1 (configuration not stated)	none
O=C(NCc1ccccc1)c1cccc(COc2ccc3c(c2)CCC3)c1	HSP90 inh 36 | HSP90 inh confirm 45 | luciferase ctr 45
CC(=O)Oc1ccc(N(C(C)=O)S(=O)(=O)c2ccc(C)cc2C)c2ccccc12	none
C=COC(=O)CSc1nc(-c2cccs2)ccc1C#N	HSP90 inh 33 | HSP90 inh confirm inactive | luciferase ctr inactive
C[C@@H]1CN([C@@H](C)CO)C(=O)Cc2cc(NC(=O)CCCN(C)C)ccc2O[C@@H]1CN(C)S(=O)(=O)c1ccccc1	none (no result: CF NFkB inh, HSP90 inh, Peg3 promoter, KKLEB cytotox, Mdm2-MdmX inh)
C[C@H](NC(=O)[C@H]1[C@H](CO)[C@H]2Cn3c(ccc(-c4ccncc4)c3=O)[C@@H]1N2C)c1ccccc1	none (no result: CF NFkB inh, HSP90 inh, Peg3 promoter, KKLEB cytotox, Mdm2-MdmX inh)
CCOC(=O)c1cn2nc(N3CCCC3)ccc2n1	LGR2 inh 68, HSP90 inh 34 | HSP90 inh confirm 67 | luciferase ctr 43
C#CCn1c(=NC(=O)c2ccc(Cl)s2)sc2cccc(OC)c21	none
CNc1cc(C)c(C#N)c2nc3ccccc3n12	none
O=C(O)COc1ccccc1/C=N/NC(=O)c1cc(-c2ccc(F)cc2)nc2ccccc12	HSP90 inh 17 | HSP90 inh confirm 25 | luciferase ctr inactive
O=C(O)c1ccc(N=Cc2c(O)ccc3oc4c(c23)CCCC4)cc1	none
Cc1cccc(N2CCN(C(=O)c3ccc(N4CCCC4=O)cc3)CC2C)c1 (configuration not stated)	none (no result: LGR2 inh)
CC1=CC2=NC(=O)/C(=C\c3cccn3CCOc3cc(C)ccc3C)C(=N)N2O1	HSP90 inh 53 | HSP90 inh confirm inactive | luciferase ctr inactive
CCn1c(C)nc2cc(C(=O)NNC(=S)Nc3ccccc3)ccc21	HSP90 inh 34.1 | HSP90 inh confirm 31.6 | luciferase ctr 26.7
COc1ccc2c3c(n(C)c2c1)[C@@H](CO)N(Cc1cc(F)ccc1F)CC31CCN(C(C)=O)CC1	none (no result: CF NFkB inh, HSP90 inh, Peg3 promoter, KKLEB cytotox, Mdm2-MdmX inh)
Cc1cccn2c(=O)c3cc(C(=O)NCc4ccco4)c(=N)n(CCc4ccccc4)c3nc12	none
CCN(CC)c1ccc2nc3c4ccccc4c(=O)cc-3oc2c1	HSP90 inh 46.9 (no result: CF NFkB inh, Peg3 promoter, KKLEB cytotox) | HSP90 inh confirm 48.0 | luciferase ctr 32.4
C[C@@H]1CCCCO[C@@H](CN(C)C(=O)Nc2ccc(C(F)(F)F)cc2)[C@H](C)CN([C@@H](C)CO)C(=O)c2cc(NS(=O)(=O)c3cccs3)ccc2O1	none (no result: CF NFkB inh, HSP90 inh, Peg3 promoter, KKLEB cytotox, Mdm2-MdmX inh)
Cc1cccc(-n2ncc3c(N4CCOCC4)ncnc32)c1	LGR2 inh 90.5, HSP90 inh 53.9 | HSP90 inh confirm 76.8 | luciferase ctr 67.7
CN(C)CCNC(=O)c1cccc(-c2cnc3c(NC=O)cc(-c4cc(F)c(F)c(F)c4)cn23)c1	none (no result: HSP90 inh, Mdm2-MdmX inh)
CC(C)NC(=O)Nc1ccc2c(c1)C(=O)N([C@H](C)CO)C[C@H](C)[C@H](CN(C)CC1CCCCC1)O2	none (no result: CF NFkB inh, HSP90 inh, Peg3 promoter, KKLEB cytotox, Mdm2-MdmX inh)
Cc1ccc(CSc2nc3ccncc3[nH]2)cc1	LGR2 inh inconclusive, HSP90 inh 62.7, KKLEB cytotox -69.6 | HSP90 inh confirm 79.5 | luciferase ctr 68.7
CCOc1ccc(C(=O)Nc2nnc(SCC(=O)NCC3CCCO3)s2)cc1 (configuration not stated)	LGR2 inh 78, HSP90 inh 36 | HSP90 inh confirm 61 | luciferase ctr 44
O=C(c1ccc(CSc2nc3ccncc3[nH]2)cc1)N1CCCCCC1	HSP90 inh 26.8 | HSP90 inh confirm 50.9 | luciferase ctr 27.1
COc1cccc(NC(=O)CCCOc2cc(=O)n(C)c3ccccc23)c1	none (no result: LGR2 inh)
Cc1ccc(S(=O)(=O)Nc2ccc3c(c2)C(=O)N([C@@H](C)CO)C[C@H](C)[C@H](CN(C)S(=O)(=O)c2cn(C)cn2)O3)cc1	none (no result: CF NFkB inh, HSP90 inh, Peg3 promoter, KKLEB cytotox, Mdm2-MdmX inh)
Cc1cccc(CN(C)C[C@@H]2OCc3cn(nn3)CCCC(=O)N([C@H](C)CO)C[C@H]2C)c1	none (no result: CF NFkB inh, HSP90 inh, Peg3 promoter, KKLEB cytotox, Mdm2-MdmX inh)
COc1ccc(CN2CC3(CN(C(C)=O)C3)c3c([nH]c4cc(OC)ccc34)[C@@H]2CO)cc1	none (no result: CF NFkB inh, HSP90 inh, Peg3 promoter, KKLEB cytotox, Mdm2-MdmX inh)
Cc1cc2ccccc2n1CCNC(=O)c1ccc(Br)o1	HSP90 inh 17.0 | HSP90 inh confirm inactive | luciferase ctr inactive
